Bioassay records as filed in PubChem BioAssay.
Tau ThT inhib = tau fibrillization inhibition (ThT binding). Potency, µM (titrated, usually from 57.4 µM), without a hit: at the top dose activity, negative = inhibition, most hits filed as inhibitors. P10636. 270,000 tested, 2.1% active. recombinant tau K18 P301L, heparin-induced fibrillization, ThT fluorescence; also: potency is read from the fitted curve at half-maximal effect; nearly all actives have a fitted effect of over 55% in size
Target sequence (P10636 561-689 P618L limits assumed): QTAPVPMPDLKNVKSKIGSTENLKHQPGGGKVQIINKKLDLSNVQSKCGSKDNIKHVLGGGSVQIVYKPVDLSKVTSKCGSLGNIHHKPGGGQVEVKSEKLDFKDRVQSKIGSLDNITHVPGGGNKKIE
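Recombinant human tau K18 fragment […] carrying P301L, 15 uM unlabeled plus 0.24 uM Alexa 594-labeled, was fibrillized with 20 uM heparin in 100 mM sodium acetate pH 7 for 6 hr at 37 C; 30 uM ThT fluorescence read after 1 hr.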
G9a inh = inhibitors of human histone lysine methyltransferase G9a; Q96KQ7; G9a H3K9 monomethylation, AlphaScreen, 2 h; Potency, µM (titrated, usually from 102 µM), for the others: top-dose activity, negative = inhibition, usual class: inhibitors; 350,000 tested, 8.8% active; AID 504332; also: potency is read from the fitted curve at half-maximal effect; nearly all actives have a fitted effect of over 75% in size
Target sequence (Q96KQ7 913-1193 limits assumed): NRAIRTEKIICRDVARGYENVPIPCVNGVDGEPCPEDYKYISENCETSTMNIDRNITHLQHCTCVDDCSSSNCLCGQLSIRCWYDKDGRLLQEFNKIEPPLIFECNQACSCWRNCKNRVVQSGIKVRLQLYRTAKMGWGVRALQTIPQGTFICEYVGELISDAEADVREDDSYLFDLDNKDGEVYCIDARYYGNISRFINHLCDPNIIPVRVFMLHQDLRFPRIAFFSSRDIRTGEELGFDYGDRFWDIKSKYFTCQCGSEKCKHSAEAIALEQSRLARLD
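AlphaScreen read-out: biotin-H3K9 peptide (500 nM) methylation by 20 nM enzyme with 20 uM SAM, 2 h at room temperature after 15 min compound preincubation; anti-monomethyl H3K9 antibody plus donor/acceptor beads, 10 min dark.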
Tau fibril FP = blocks human tau fibril formation measured by polarization | P10636 | 280,000 tested, 0.39% active | Potency, µM (doses to about 57.7 µM), for inactives: at the highest dose activity, negative = inhibition, usual class: inhibitors | AID 1468 | K18 P301L tau heparin fibrillization, Alexa594 FP, 6 h; also: potency is read from the fitted curve at half-maximal effect; nearly all actives have a fitted effect of over 55% in size
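Quantitative HTS format: compounds meet 15 uM recombinant K18 P301L tau and Alexa 594-tau tracer in 100 mM sodium acetate pH 7; 20 uM heparin triggers fibrillization at 37 C over 6 hr; FP gives the signal.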
FBPA coupling cs = inhibits coupling enzyme system, counter-screen for aldolase hits | coupling enzyme system counterscreen, AmpLite Red fluorescence | activity change, negative = inhibition, % at 58.2 µM, hits read low | 290,000 tested, 0.67% active; in the data active = activity change below about -30%
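Counterscreen lacking aldolase: glyceraldehyde-3-phosphate coupling-enzyme reagent preincubated 10 min at RT with compound (at 57.5 uM final), then substrate/coupling system with AmpLite Red added; fluorescence read at 525/598 nm after 20 min RT.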
Tau fluor cs = counter-screen for tau fibril formation inhibitors. tau K18 P301L (four-repeat tau fragment) Alexa594 fluorescence, heparin fibrillization. Potency, µM (doses to about 57.7 µM), for the others: at the highest dose activity change, negative = decrease. 280,000 tested, 0.93% active; also: potency is read from the fitted curve at half-maximal effect; nearly all actives have a fitted effect of over 55% in size
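Human K18 P301L tau (15 uM unlabeled plus 0.24 uM Alexa 594-labeled, final) in 100 mM sodium acetate pH 7 was mixed with compound and 20 uM heparin and incubated 6 hr at 37 C.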
Sfp PPTase inh = inhibitors of Bacillus subtilis Sfp phosphopantetheinyl transferase; Q9F4F7; Potency, µM, for the others: largest response in the series, negative = inhibition, hits mostly inhibitors; Biochemical Sfp PPTase activity, qHTS; 310,000 tested, 3.5% active;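 also: the enzyme is Sfp with the accession as filed and its product quenches rhodamine fluorescence; potency is read from the fitted curve at half-maximal effect; 0% = enzyme reaction without inhibitor and -100% = no enzyme wells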
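After 15 min at room temperature with compound, 15 nM Sfp received 5 uM rhodamine-CoA plus 12.5 uM BHQ-2-ybbR (50 mM Hepes pH 7.6, 10 mM MgCl2). Rate came from the fluorescence difference over 30 min, ex 525/em 598 nm.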
* = called active by the depositor; u = inconclusive; x = not tested or not shown; [ ] = another dose, or the depositor's remark. Only some compounds are listed: those with a hit (about 11% of all), similar ones and a draw of the others. Unless noted, calls follow the shape of the dose curve; as a rule, active = well fitted curve in the direction sought with a large enough effect; inconclusive = small, poorly fitted or top-dose-only effect, or another doubt; inactive = no such curve, though single readings can be large; an effect the other way counts as inactive or inconclusive. Unless noted, % is scaled to controls: 0 for no effect and ±100 for the full control effect.

SMILES	Tau ThT inhib	G9a inh	Tau fibril FP	FBPA coupling cs	Tau fluor cs	Sfp PPTase inh
O=C(O)c1cc(N2N=C(C(F)(F)F)/C(=C/C=C/c3ccco3)C2=O)ccc1Cl	-4%	2.5µM*	-1%	2	-10%	22µM*
CCOc1ccccc1OCCOCCN1CCN(Cc2ccccc2)CC1	-1%	x	4%	5	4%	79µM*
CCOC(=O)c1ccc(N2CCN(c3cccc(Cl)c3)CC2)c(NC(=O)Nc2ccc(Cl)cc2)c1	u	-18%[59 µM]	u	x	-15%	x
COc1cc(OC)cc(C(=O)Nc2ccc(-c3nc4cc(C(C)C)ccc4o3)cc2)c1	13%	0%[59 µM]	u	x	u	x
CCCc1nc2nc(C)c(NS(=O)(=O)c3ccc4c(c3)CCCC4)c(=O)n2[nH]1	x	-17%	x	12	x	23%
CC(=O)c1cccc(NC(=O)C2CCN(S(=O)(=O)c3ccc4c(c3)CCCN4C(C)=O)CC2)c1	-2%	2%[59 µM]	0%	x	-6%	x
Cc1cc(C)cc(-n2ccn(CC(=O)Nc3cc(C)ccc3C)c(=O)c2=O)c1	u	-14%[59 µM]	0%	x	-12%	x
C[N+]1(C)C2CCC1CC(OC(=O)C(O)c1ccccc1)C2 (stereo not given)	-1%	-9%[2.33 µM]	4%	2	-2%	17%
Cc1ccc(OC(=O)c2ccc(N3CCOCC3)c([N+](=O)[O-])c2)cc1	10µM*	u	-1%	0	u	-12%
Cc1cccc(NC(=S)N/C(=N/S(=O)(=O)c2ccccc2)c2ccccc2)c1	-16%	u	2%	5	-7%	u
O=C(c1ccccc1)c1ccc2nc[nH]c2c1	-17%	5%[59 µM]	7%	0	-12%	14%
CCC(C)Sc1nnc(NS(=O)(=O)Cc2ccccc2)s1 (stereo not given)	x	32µM*	x	11	x	9%
CCCNC(=O)Cn1c(=O)cc(C)c2c(C)nn(-c3cccc(F)c3)c21	-2%	-7%[59 µM]	-11%	x	1%	x
CN(C)c1ccc(NC(=O)c2cccc(N3C(=O)CCC3=O)c2)cc1	-16%	40µM*	0%	-5	-3%	-3%
O=C1C2C3CCCC3=C3CCCC3C2C(=O)N1c1ccccc1 (stereo not given)	-14%	20µM*	-7%	0	-4%	-22%
Cc1ccc(C(=O)CSc2nc(-c3ccccc3)nc3c2CCCC3)cc1	-9%	-7%[59 µM]	-10%	x	-19%	x
C=CCN=C1NN=C(c2cc(C)n(CC=C)c2C)CS1	u	u	-8%	1	-16%	-41%
CC1=Nc2ccccc2/C1=C/c1sc(=S)n(-c2cccc(C(=O)O)c2)c1O	3.5µM*	25µM*	12%	1	u	5%
CC1(C)Cc2sc3c(=O)[nH]c(=S)[nH]c3c2CO1	x	x	-1%	1	4%	28µM*
COc1ccccc1OCCC(=O)OCC(=O)c1c(N)n(C)c(=O)n(C)c1=O	-10%	50µM*	-8%	-2	-6%	6%
COc1cc(-c2noc(C3CC(=O)N(c4cc(C)ccc4C)C3)n2)cc(OC)c1OC (stereo not given)	-9%	11%[59 µM]	-6%	x	-9%	x
CCN(CC)c1ccc(CNc2nc3ccccc3n2C)cc1	x	x	4%	2	-12%	-2%
Cc1ccc(NC(=S)NNC(=S)Nc2ccc(C)cc2C)cc1	2%	-28%	1%	-3	0%	13µM*
Cc1ccc(O)c(CNc2cccc3cccnc23)c1	u	x	3%	-19	14µM*[quencher]	u
CCCc1nc2sc3ccccc3c(=O)c2c(=O)n1Cc1ccco1	-9%	u	-6%	-1	-22%	28µM*
SMILES	Tau ThT inhib	G9a inh	Tau fibril FP	FBPA coupling cs	Tau fluor cs	Sfp PPTase inh
Cc1ccc(NC(=O)CN2CCc3ccccc3C2)cc1S(=O)(=O)N(C)C	-1%	10µM*	-7%	-4	-3%	-33%
N#Cc1cccc2c1-c1ccccc1/C2=N/NC(N)=S	x	89µM*	x	-2	x	-26%
CCCS(=O)(=O)N1CC(=O)N(c2ccc(C)cc2C)C(C)(C(=O)NC2CCCCCC2)C1 (stereo not given)	0%	-1%[59 µM]	-2%	x	-1%	x
COc1ccc(/C=N/Nc2nc(C)c([N+](=O)[O-])c(N(C)c3ccccc3)n2)cc1OC	u	-41%	0%	2	-19%	0%
CC(=O)c1ccc(NC(=O)C[n+]2cccc(C)c2)cc1	x	7%	x	2	x	11%
COc1cc(C(=O)Nc2c(C(=O)O)[nH]c3ccc(Br)cc23)cc(OC)c1OC	x	u	x	7	x	6%
Cc1oc2c(O)c(O)ccc2c(=O)c1-c1ccc(Cl)cc1	x	5µM*	x	0	x	-18%
CCn1cc(CCC(=O)O)c(C)n1	1%	45µM*	1%	-2	6%	-17%
CC(C)CNC(=O)CCCc1c[nH]c2ccccc12	-1%	4%	5%	-6	-8%	-3%
Cc1nc(Nc2ccc(C(=O)O)cc2)nc(Nc2ccc(C(=O)O)cc2)c1[N+](=O)[O-]	u	45µM*	0%	1	-8%	14%
Cc1ccc2occ(CN3CCN(c4ccccc4)CC3)c(=O)c2c1	1%	-5%[12.7 µM]	0%	2	-2%	-10%
Cc1ccc2occ(C3NC(C(=O)O)CS3)c(=O)c2c1 (stereo not given)	u	5µM*	-2%	1	-4%	14µM*
O=S(=O)(O)CCS	22µM*	49%[12.7 µM]	u	1	-14%	-28%
Cn1cc(Br)c(C(=O)Nc2ncc(Br)s2)n1	0%	11%[59 µM]	3%	1	-9%	-6%
CNC(=O)COC(=O)c1c2c(nc3ccccc13)CCC2	u	x	-3%	-1	-24%	-3%
COc1ccc(C2=NOC3(CC(=O)N(c4ccc(F)cc4)C3=O)C2)c(OC)c1 (stereo not given)	-12%	50µM*	9%	1	-14%	11%
CCOC(=O)c1ccc(NC(=O)Nc2cc3c(cc2N2CCCC2)n(C)c(=O)n3C)cc1	u	u	12%	x	14µM*[quencher]	x
C/C(=N\Nc1nc(C(=O)O)cs1)c1ccccc1	-7%	u	0%	5	0%	-10%
Cc1ccccc1OCC(=O)OC(C)CN1CCN(C)CC1 (stereo not given)	-3%	50µM*	-8%	1	-5%	-7%
CC(=O)c1sc2nc(C)cc(C)c2c1N	-12%	0%[59 µM]	3%	1	-8%	3%
CCc1cnc2c(c1SCC(=O)NCc1ccccc1)c(=O)n(C)c(=O)n2C	-18%	-22%[59 µM]	-9%	x	-23%	x
CCOc1ccc(N(CC(=O)Nc2ccccc2OCC)S(=O)(=O)c2c(C)noc2C)cc1	x	14%	x	x	x	10%
CCc1ccc(NC(=S)Nc2cc(C(=O)O)ccc2N2CC3CC(C2)c2cccc(=O)n2C3)cc1 (stereo not given)	-1%	u	0%	2	-9%	56µM*
